Assay outcomes as filed in PubChem BioAssay.
Hsp70 act: Hsp70 transcriptional activation, primary screen; HeLa Hsp70 promoter luciferase reporter, luminescence; scaled: vehicle 0, proteasome-inhibitor control 100%; activation, % at 10 µM; hit rate 0.04% among 200,000;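 active means activation above the mean across all tested compounds plus 3 SD, cutoff set per campaign, cut at about 5.5% in these data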
Arbovirus anti: antivirals against arbovirus infection; arbovirus infection cell-based antiviral screen; inhibition, % at 10 µM; hit rate 0.37% among 200,000; in the data active means inhibition above about 30%
HMGR II inh: E. faecalis class II HMG-CoA reductase inhibition; purified E. faecalis HMGR, NADPH absorbance 340 nm kinetic; inhibition, % at 10 µM; hit rate 0.41% among 190,000; AID 1066;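 active means inhibition above a set limit, the median over all tested compounds plus 3 SD, cut at about 9.5% in these data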;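 further: enzyme runs in reverse so mevalonate oxidation gives rising NADPH absorbance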
Wee1 stabilizer: inhibitors of human Wee1 degradation. hit rate 1.2% among 220,000. reporter increase, % at 5 µM. HeLa Luc-Wee1K328M stability, luciferase luminescence; 100% = proteasome inhibitor MG132 effect;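 active means activation above the mean of all tested compounds plus 3 SD, set per screening run, cut at about 8.8% in these data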;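 further: cells exposed to compound for 20 h before luminescence read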
PKD1 kinase inh: blocks activity of human protein kinase D1; PKD1 kinase fluorescence polarization assay; inhibition, % (no concentration beside the values); hit rate 0.056% among 200,000; in the data active means inhibition above about 50%
Target sequence (Q15139 whole entry, looked up): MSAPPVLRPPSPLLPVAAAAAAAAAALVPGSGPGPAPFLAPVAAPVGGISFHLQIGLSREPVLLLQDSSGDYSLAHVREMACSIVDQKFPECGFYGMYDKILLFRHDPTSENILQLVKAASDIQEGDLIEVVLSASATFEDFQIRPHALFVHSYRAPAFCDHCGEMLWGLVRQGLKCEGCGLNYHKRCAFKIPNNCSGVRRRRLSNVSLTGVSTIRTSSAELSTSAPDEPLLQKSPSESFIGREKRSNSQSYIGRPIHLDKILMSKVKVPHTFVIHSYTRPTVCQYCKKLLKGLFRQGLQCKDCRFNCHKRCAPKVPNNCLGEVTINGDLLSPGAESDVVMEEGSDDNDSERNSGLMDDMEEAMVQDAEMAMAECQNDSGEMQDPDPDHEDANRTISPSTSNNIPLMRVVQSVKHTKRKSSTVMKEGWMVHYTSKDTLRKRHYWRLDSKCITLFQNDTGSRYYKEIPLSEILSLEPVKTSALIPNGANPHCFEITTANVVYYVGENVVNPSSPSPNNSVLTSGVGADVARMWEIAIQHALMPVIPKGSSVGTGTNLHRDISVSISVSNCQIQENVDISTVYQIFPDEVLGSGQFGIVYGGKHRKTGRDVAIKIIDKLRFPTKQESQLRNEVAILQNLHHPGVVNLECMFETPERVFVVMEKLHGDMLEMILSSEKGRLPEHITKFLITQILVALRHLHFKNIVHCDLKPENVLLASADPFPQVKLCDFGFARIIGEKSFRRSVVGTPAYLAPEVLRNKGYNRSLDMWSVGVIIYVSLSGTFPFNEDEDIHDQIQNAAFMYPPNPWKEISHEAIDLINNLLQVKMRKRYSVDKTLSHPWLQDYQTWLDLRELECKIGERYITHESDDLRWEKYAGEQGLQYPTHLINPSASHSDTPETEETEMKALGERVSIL
Hits are given with their value; i = inactive; nt = no result shown. Hits are enriched below; roughly 2% of the tested compounds scored in any of these assays.

SMILES	Hsp70 act	Arbovirus anti	HMGR II inh	Wee1 stabilizer	PKD1 kinase inh
CCOc1ccc(N=Nc2c(=O)[nH]n3c(=O)c4c([nH]c23)CCCC4)cc1	i	60	i	i	i
CCOC(=O)c1sc2nc3c(SCC(=O)O)cc(C(=O)c4ccccc4O)cn3c(=O)c2c1C	i	i	i	i	i
COc1ccc(O[C@H]2C=C[C@@H](c3ccccc3)O[C@@H]2COC(=O)CC/C(C)=N/OC[C@@H](O)[C@H]2O[C@@H]3OC(C)(C)O[C@@H]3[C@H]2O)cc1	i	i	i	i	i
O=C(COc1cccc([N+](=O)[O-])c1)N/N=C/c1ccco1	i	i	9.6	i	i
CC(Sc1nnc2ccccn12)C(=O)NCc1ccc2c(c1)OCO2 (configuration not stated)	i	i	i	i	i
CCOc1ccc(CNC(=S)N/N=C/c2cccnc2)cc1	i	i	i	i	i
CCCCCCCCCCC(=O)Nc1cccnc1	i	i	i	i	i
COc1ccc(CNc2oc(-c3cccc4ccccc34)nc2P(=O)(OC)OC)cc1	i	i	i	9.8	i
Nc1nc(NCCCN2CCOCC2)nc(Nc2cccc(Cl)c2)c1[N+](=O)[O-]	nt	nt	nt	i	nt
COc1ccc(CC(=O)NNS(=O)(=O)c2ccccc2)cc1OC	i	i	i	i	i
Cc1cnc(NC(=O)CSc2nc3ccccc3s2)s1	i	i	i	i	i
Cc1ccsc1C1Nc2ccccc2C(=O)N1O (configuration not stated)	i	i	i	9.0	i
CN1/C(=C/C2CC(=O)N(c3cccc4ccccc34)C2=O)C(C)(C)c2ccccc21 (configuration not stated)	i	i	i	i	i
O=C1c2ccccc2NC(c2ccc(Cl)cc2Cl)N1O (configuration not stated)	i	i	15	i	i
C=CCN=C1S/C(=C/c2cccc([N+](=O)[O-])c2)C(=O)N1CC=C	nt	nt	nt	9.9	nt
Cc1ccc(-c2nc3cc(NC(=O)C(C)C)ccc3o2)cc1C	i	i	i	i	i
CC(=O)Nc1ccc(NC(=O)CN(c2cc(Cl)ccc2Cl)S(C)(=O)=O)cc1	i	i	i	i	i
S=C1NCN(CCc2ccccc2)CN1Cc1ccccc1	nt	nt	nt	9.6	nt
O=C(Nc1ccc(N2CCN(C(=O)c3cccs3)CC2)c(Cl)c1)c1cccnc1	i	i	11	i	i
Cc1ccc(S(=O)(=O)N(Cc2cc3cccc(C)c3[nH]c2=O)c2ccccc2)cc1	i	i	i	9.1	i
O=C(Nc1ccc([N+](=O)[O-])cn1)c1ccc(Br)o1	i	i	i	10.1	i
Cc1cc(C)c2c(N)c(C(=O)N/N=C/c3cccnc3)sc2n1	nt	nt	nt	9.5	nt
O=C(CNC(=S)N(Cc1ccccc1F)C1CCCCC1)NCCCN1CCOCC1	i	i	13	i	i
Cc1cccc2nc(COc3ccc4ccccc4c3Br)cn12	nt	nt	nt	11	nt
CCOC1=C/C(=C/c2c(N)n3nc(-c4ccccc4)sc3nc2=O)C=CC1=O	i	33	i	i	i
SMILES	Hsp70 act	Arbovirus anti	HMGR II inh	Wee1 stabilizer	PKD1 kinase inh
O=[N+]([O-])c1ccc(N2CCCCC2)c(-c2nn[nH]n2)c1	i	i	14	i	i
O=C(CNCc1ccco1)Nc1ccc(N2CCCCCC2)cc1	i	i	11.0	i	i
Cc1cccc(NC(=O)CSc2nc3nc4c(cc3c(=O)n2-c2ccccc2)CCCC4)c1	i	i	i	i	i
CC(O)C(=O)N/N=C/c1ccccc1C(=O)O (configuration not stated)	i	i	13.4	i	i
OC(C#CCN1CCCC1)(c1ccccc1)c1cccnc1 (configuration not stated)	nt	nt	nt	10	nt
C=CCn1c(N)c(C(=O)NCc2cccnc2)sc1=S	i	77	i	i	i
Cc1cc(C)c2c(N)c(C(=O)N/N=C/c3ccccc3)sc2n1	nt	nt	nt	i	nt
Cc1c(C(=O)/C=C/N(C)C)nnn1-c1ccc(Cl)c(Cl)c1	nt	nt	nt	i	nt
S=C(c1ccc(-c2ccc(Cl)cc2Cl)o1)N1CCCCC1	i	i	i	10	i
CC(=O)Nc1ccc2c(c1)C(=O)c1ccccc1C2=O	i	i	i	i	i
C/C(=N\NC(=O)c1nn(C)c(C)c1Br)c1cccc(NC(=O)c2ccoc2C)c1	i	i	i	9.8	i
COC(=O)c1c(NC(=O)c2ccccc2)sc2c1CC(C)(C)OC2	i	i	i	9.4	i
COc1ccc(C(=O)Nc2ccc(-c3ccc(NC(=O)c4ccc(OC)cc4)c(OC)c3)cc2OC)cc1	i	i	i	i	i
CC(C)NC(=S)N/N=C/c1ccc2c(c1)OCCO2	i	i	i	i	i
COCC(O)CNc1ccccc1 (configuration not stated)	i	i	i	i	i
O=C(NCCN1CCN(c2ccccc2)CC1)c1ccc2c(c1)[nH]c(=S)n1c3ccccc3nc21	i	i	9.6	i	i
NC(=O)CNC(=O)c1ccc(Cl)cc1	nt	nt	nt	9.1	nt
CCN(CCn1cccn1)Cc1ccccc1OCC(O)CN1CCc2ccccc2C1 (configuration not stated)	i	i	i	i	i
CC1(C)CC2(CCO1)OC(=O)CC2C(=O)Nc1c(Cl)cccc1Cl (configuration not stated)	nt	nt	nt	i	nt
Cc1c(C(=O)NCC2COc3ccccc3O2)oc2ccc(S(=O)(=O)N3CCOCC3)cc12 (configuration not stated)	i	i	i	9.1	i
CCN(CC)C(=O)CSC1=N/C(=C/c2ccco2)C(=O)N1c1ccc(OC)c(Cl)c1	i	36.5	i	i	i
Oc1ccc2oc3c(c2c1/C=N/n1cnnc1)CCCC3	i	i	i	i	i
CCCCCCCCCC(=O)Nc1cccnc1	i	i	10	i	i
Cc1ccc([N+](=O)[O-])c(OCCN2CCC(Cc3ccccc3)CC2)c1	i	i	i	i	i
Cc1c(C(=O)OC(C)C)sc(N)c1C(=O)OC(C)C	i	i	i	i	i
O=C(c1cc(-c2ccc(O)cc2)on1)N1CCc2ccccc2C1	i	i	i	i	i
O=c1[nH]n2c(=O)c3c([nH]c2c1N=Nc1cccc(Cl)c1)CCCC3	i	40	i	i	i
COc1ccc(S(=O)(=O)NC(C)CCc2ccccc2)cc1 (configuration not stated)	i	i	i	i	i
Cc1ccccc1-n1c(SCC(=O)Nc2ccccc2)nc2nc3c(cc2c1=O)CCCC3	i	i	13	i	i
Cc1cc(C)c2c(=O)[nH]c(SCC(=O)c3ccc(C)c(C)c3)nc2n1	i	34.9	i	i	i
